# Assay results reported in PubChem BioAssay AID2284345 (EPA ToxCast).
# Inconclusive results are not listed. Activity calls are given as the source filed them. How the source made its calls: active means hit-call score of the fitted dose curve at least 0.9, where 1 is the maximum; inconclusive means response in the unintended direction; inactive means score below 0.9.
# Tested on: zebrafish Glucocorticoid Receptor (GR), gene 553740
# Assay: ATG_zfGR_EcoTox2: Attagene TRANS-FACTORIAL EcoTox-2 HepG2 Assay for zebrafish Glucocorticoid Receptor (GR)
# Description: ATG_EcoTox2 is a cell-based, multiplexed assay created by modifying the existing Attagene TRANS-FACTORIAL system to include a panel of nuclear receptors from some or all the following species: human (Homo sapiens), african clawed frog (Xenopus laevis), rainbow trout (Oncorhynchus mykiss), japanese medaka (Oryzias latipes), and zebrafish (Danio rerio). The ECOTOX2-FACTORIAL format uses HepG2, a human liver cell line, with measurements taken at 24 hours after chemical dosing in a 24-well plate. ATG_zfGR_EcoTox2 is one of 29 assay components calculated in the ATG_EcoTox2 assay. It is designed to make measurements of mRNA induction, a form of inducible reporter, as detected with fluorescence intensity signals by Reverse transcription polymerase chain reaction (RT-PCR) and Capillary electrophoresis technology.The assay endpoint ATG_zfGR_EcoTox2 was analyzed in the positive analysis fitting direction relative to DMSO as the negative control and baseline of activity. Using a type of inducible reporter, measures of mRNA for gain-of-signal activity can be used to understand the reporter gene at the transcription factor-level as they relate to the gene for glucocorticoid receptor. Furthermore, this assay endpoint can be referred to as a primary readout, because this assay has produced multiple assay endpoints where this one serves a reporter gene function. […]
row,Compound,outcome
1,O=P(Oc1ccccc1)(Oc1ccccc1)Oc1ccccc1,inactive
2,O=S(=O)(O)C(F)(F)C(F)(F)C(F)(F)C(F)(F)C(F)(F)C(F)(F)F,inactive
